From PubChem BioAssay AID1566 (Sanford-Burnham Center for Chemical Genomics, 2009)
Among all 290,000 compounds or so, about 1,800 (0.62%) were called active. This is one part of a sample in which actives are shown more often than they occur. Unmarked numbers belong to inactive results. Rule as the data show it: active = inhibition above about 50%; inactive = the rest.

Assay: inhibition of NOD2-driven NF-kB reporter – cell-based, luminescence, uHTS, HEK293 (AID 1566)
Conditions: HEK293 NOD2/NF-kB luciferase reporter, at 4 µM, active compounds read high

Q: With `C=CCc1cccc2cc(C(=O)Nc3cccc(C(=O)O)c3)c(=O)oc12` as the compound, how does the inhibition read?
A: Its inhibition is -0.7%.

Q: With `Cc1noc(C)c1C(=O)NCc1ccccc1` as the compound, how does the inhibition read?
A: Its inhibition is 16.6%.

Q: With `C=CCn1c(CSCc2ccccc2)nnc1SCC(=O)N1CCN(c2ccccc2)CC1` as the compound, how does the inhibition read?
A: The inhibition was 0.4%.

Q: Which inhibition does the source give for `COc1ccc2[nH]c(C)c(CCNC(=S)Nc3cccc(C)c3)c2c1` here?
A: The inhibition was -5.2%.

Q: Which inhibition does the source give for `CCOCCCn1cnc2c(c1=O)c1nc3ccccc3nc1n2-c1ccc(C)cc1` here?
A: Its inhibition is 24.1%.

Q: For `CCCn1ncc(CN2CCCC(C(=O)c3cccc(OC(C)C)c3)C2)c1C` (stereo not drawn), which inhibition is on record?
A: Its inhibition is -35.2%.

Q: Which inhibition does the source give for `Cc1cc(N2CCN(c3nc(-c4ccc([N+](=O)[O-])cc4)cs3)CC2)c2ccccc2n1` here?
A: Its inhibition is 15.6%.

Q: With `CC(=O)NS(=O)(=O)c1ccc(NS(=O)(=O)c2ccc3ccccc3c2)cc1` as the compound, how does the inhibition read?
A: Its inhibition is 0.7%.

Q: For `CC(=O)Nc1cc2c(=O)n(Cc3ccccc3)c(C)nc2cc1N1CCOCC1`, which inhibition is on record?
A: Its inhibition is 9.5%.

Q: For `Cc1cc(N2CCCC2)ccc1NC(=O)COc1cccc(C(F)(F)F)c1`, which inhibition is on record?
A: The inhibition was 60.3% (active).

Q: Which inhibition does the source give for `O=C(O)CSc1ncnc2sc(-c3ccccc3)cc12` here?
A: The inhibition was 15.1%.

Q: For `O=C(N/N=C/c1cc([N+](=O)[O-])ccc1O)C12CC3CC(CC(C3)C1)C2`, which inhibition is on record?
A: The inhibition was 15%.

Q: With `CC1(C)Cc2c(sc(NC(=O)c3ccccc3)c2C(=O)O)CO1` as the compound, how does the inhibition read?
A: Its inhibition is -27.1%.

Q: Which inhibition does the source give for `O=C1/C(=C\c2cccc(O)c2O)SC(=S)N1Cc1ccccc1` here?
A: The inhibition was 7.8%.

Q: For `Cc1ccc(-c2csc(N3CCN(CCCn4c(C(F)(F)F)nc5ccccc54)CC3)n2)cc1`, which inhibition is on record?
A: Its inhibition is 19.9%.

Q: With `CCCCCCCCCc1nc2sc3c(c2c(=O)n1NC(=O)c1ccc([N+](=O)[O-])cc1)CC(C)(C)OC3` as the compound, how does the inhibition read?
A: Its inhibition is 57% (active).

Q: For `C=CCn1c(C)cc(C2=NNC(=Nc3ccc(C)cc3)SC2)c1C`, which inhibition is on record?
A: Its inhibition is 3%.

Q: Which inhibition does the source give for `Cc1ccc(SCC2(O)CCN(S(=O)(=O)c3ccc(Cl)cc3)CC2)cc1` here?
A: The inhibition was 17.7%.

Q: For `CCn1c(CNc2ccc(Cl)cc2)nnc1SCC(=O)OC1CCCCC1`, which inhibition is on record?
A: Its inhibition is 4.4%.

Q: For `COc1ccccc1Cn1c(=S)[nH]c2cc(C(=O)NCCN(C)C)ccc2c1=O`, which inhibition is on record?
A: The inhibition was 20.6%.

Q: For `CCS(=O)(=O)N1CCN(C(=O)c2cccc(OC)c2)CC1`, which inhibition is on record?
A: Its inhibition is 14.1%.

Q: Which inhibition does the source give for `CCOC(=O)CNC(=S)N(CCCN1CCN(C)CC1)Cc1cccs1` here?
A: The inhibition was -1.4%.

Q: With `O=C(CSc1ccc(Br)cc1)N1CCOCC1` as the compound, how does the inhibition read?
A: Its inhibition is 0%.

Q: Which inhibition does the source give for `COc1cccc(C(=O)NNC(=O)C(=O)Nc2ccc(C)c(Cl)c2)c1` here?
A: The inhibition was 78.2% (active).

Q: With `Clc1ccc2c(NCc3ccco3)ncnc2c1` as the compound, how does the inhibition read?
A: The inhibition was 18.8%.

Q: For `CC1(C)CC(N2CCCC2)=CC(=[N+]2CCCCC2)C1`, which inhibition is on record?
A: The inhibition was 33.8%.

Q: With `O=C(CN1C(=O)NC2(CCCC2)C1=O)N1CCN(S(=O)(=O)c2ccccc2Br)CC1` as the compound, how does the inhibition read?
A: The inhibition was 3.9%.

Q: With `Cc1sc2ncnc(NC3CCN(Cc4ccccc4)CC3)c2c1C` as the compound, how does the inhibition read?
A: Its inhibition is 36.9%.

Q: For `COC(=O)c1c(-c2cccs2)csc1NC(=O)CSc1ncnc2sc(C)c(C)c12`, which inhibition is on record?
A: The inhibition was 51.2% (active).

Q: With `O=C(CCCCCn1c(=S)[nH]c2ccc(N3CCOCC3)cc2c1=O)NCc1ccccc1` as the compound, how does the inhibition read?
A: Its inhibition is 29.5%.

Q: For `CC(NC(=O)CSc1nc2ccccc2n1CCC#N)c1ccc(F)cc1` (stereo not drawn), which inhibition is on record?
A: Its inhibition is 19.2%.

Q: For `COc1ccccc1OCC(=O)N1CCCC(Nc2ccc(C)c(C)c2)C1` (stereo not drawn), which inhibition is on record?
A: The inhibition was 16.3%.

Q: For `CC(=O)c1c(C)[nH]c(C(=O)Nc2nc(C)cs2)c1C`, which inhibition is on record?
A: The inhibition was -21.9%.

Q: With `COc1ccc(-n2c3c(cc(C(=O)NCc4ccco4)c2=O)C(=O)CC(C)(C)C3)cc1` as the compound, how does the inhibition read?
A: The inhibition was 10.7%.

Q: Which inhibition does the source give for `CCOC(=O)N1CCC(NC(=O)c2ccc3c(c2)N(C)CCS3)CC1` here?
A: Its inhibition is 4.6%.

Q: With `O=C(CN1CCOCC1)N1CCc2ccccc2C(c2ccccc2)C1` (stereo not drawn) as the compound, how does the inhibition read?
A: The inhibition was 17%.

Q: Which inhibition does the source give for `O=c1oc2ccc(Cl)cc2cc1-c1nnc(Nc2cccc(C(F)(F)F)c2)s1` here?
A: Its inhibition is 9%.

Q: With `COc1ccc(NC(=O)c2cccc(OC(=S)N3CCOCC3)c2)cc1` as the compound, how does the inhibition read?
A: The inhibition was 18.5%.

Q: Which inhibition does the source give for `Cn1c(=O)c2c(nc(SCC(=O)O)n2Cc2cc3c(cc2Cl)OCO3)n(C)c1=O` here?
A: The inhibition was 3%.

Q: Which inhibition does the source give for `Cc1n(Cc2ccccc2)c2ccccc2[n+]1Cc1ccccc1` here?
A: The inhibition was 22%.

Q: For `O=[N+]([O-])c1cc(Cl)ccc1NCCNc1ncc(C(F)(F)F)cc1Cl`, which inhibition is on record?
A: Its inhibition is 12.4%.

Q: For `COc1ccc([N+](=O)[O-])c(S(=O)(=O)c2ccc(Cl)cc2)n1`, which inhibition is on record?
A: Its inhibition is 60.3% (active).

Q: With `O=C(O)c1ccc2c(c1)CCC2` as the compound, how does the inhibition read?
A: Its inhibition is 25.5%.

Q: With `CCN1CCN(CC(=O)N2c3ccccc3Sc3ccccc32)CC1` as the compound, how does the inhibition read?
A: Its inhibition is 21.1%.

Q: With `CCCCCN1C=CC(=C2C(=O)c3ccccc3C2=O)C=C1` as the compound, how does the inhibition read?
A: Its inhibition is 73.5% (active).

Q: For `Cc1cc(OCC(=O)Nc2ccncc2)ccc1Cl`, which inhibition is on record?
A: Its inhibition is 39.6%.

Q: Which inhibition does the source give for `COc1ccccc1C(=O)Nc1ccc(C(=O)O)cc1` here?
A: Its inhibition is -1.4%.

Q: For `O=C(c1ccc(Cl)c([N+](=O)[O-])c1)N1CCCc2ccccc21`, which inhibition is on record?
A: Its inhibition is -7.5%.

Q: Which inhibition does the source give for `Cc1ccc(NC(=O)C2=NNC(=O)CC2)cc1F` here?
A: Its inhibition is -17.2%.

Q: With `N/C(=N\N=C/c1ccc(Br)cc1)N/N=C\c1ccc(Br)cc1` as the compound, how does the inhibition read?
A: Its inhibition is -5.9%.

Q: With `O=C(c1cccc(S(=O)(=O)N2CCCC2)c1)c1cccc(S(=O)(=O)N2CCCC2)c1` as the compound, how does the inhibition read?
A: The inhibition was 32.8%.

Q: With `CS(=O)(=O)N(CC(=O)Nc1cccc(Cl)c1)c1ccccc1Cl` as the compound, how does the inhibition read?
A: The inhibition was -11.8%.

Q: For `O=C(NC1CCCCCC1)c1ccc(OCC2CCCO2)cc1` (stereo not drawn), which inhibition is on record?
A: The inhibition was -82%.

Q: With `Cc1ccc(NC(=O)C(C)Sc2n[nH]c(CNc3ccccc3)n2)cc1` (stereo not drawn) as the compound, how does the inhibition read?
A: The inhibition was 3.6%.

Q: Which inhibition does the source give for `COc1ccc(C(=O)CSc2cc(C)nc3nc(C)nn23)cc1OC` here?
A: The inhibition was 14%.

Q: Which inhibition does the source give for `Cc1cc(/C=C2\SC(=S)NC2=O)c(C)n1-c1cccc(O)c1` here?
A: The inhibition was -226%.

Q: With `CC1=NNC(=O)C1C(c1ccccc1)C1C(=O)NN=C1C` (stereo not drawn) as the compound, how does the inhibition read?
A: The inhibition was 20.3%.

Q: Which inhibition does the source give for `CCOc1ccccc1NC(=O)CCc1nnc2ccc(N3CCC4(CC3)OCCO4)nn12` here?
A: The inhibition was -11.6%.
